# Experiments:
# Test in all cases: DAPPL (digital affinity profiling via proximity ligation, sequencing); 10 mM Tris-HCl pH 7.5, 50 mM NaCl, 1 mM DTT, 4% glycerol, room temperature, 30 min; GST-TFs on glutathione beads, 16-mer random dsDNA library, 0.1% formaldehyde crosslink after washing; high values mean tight binding
# [1] = biological target: T1, FLI1 (Homo sapiens, UniProt Q01543 1-452); details: protein: recombinant; tags: N-terminal GST; dsDNA, one strand shown
# T1 sequence: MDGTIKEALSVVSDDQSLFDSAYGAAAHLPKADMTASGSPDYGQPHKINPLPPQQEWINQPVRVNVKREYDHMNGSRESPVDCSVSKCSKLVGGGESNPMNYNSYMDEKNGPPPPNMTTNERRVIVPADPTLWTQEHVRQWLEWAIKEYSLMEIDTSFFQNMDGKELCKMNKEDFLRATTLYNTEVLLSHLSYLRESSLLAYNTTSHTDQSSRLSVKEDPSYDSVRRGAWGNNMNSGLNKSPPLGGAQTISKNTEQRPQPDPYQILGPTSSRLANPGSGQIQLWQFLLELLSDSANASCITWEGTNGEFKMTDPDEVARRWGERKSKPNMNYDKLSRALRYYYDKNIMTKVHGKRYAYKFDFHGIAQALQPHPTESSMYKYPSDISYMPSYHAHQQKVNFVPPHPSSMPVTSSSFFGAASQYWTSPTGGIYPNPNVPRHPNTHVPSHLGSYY
# Method in brief: (§1)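 Binding signal is given per hexamer as its read frequency for a factor divided by its frequency in the tag-only sample. GST-fused human transcription factors were expressed in yeast, captured on glutathione beads, barcoded with DNA and pooled with that sample, then incubated with 200 nmole of a 16-mer random double-stranded DNA library in Tris/NaCl/DTT/glycerol buffer for 30 min at room temperature. The pools were then washed, crosslinked, proximity-ligated, amplified by PCR and sequenced on an Illumina NextSeq500.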
# [2] = biological target: T2, ELK1 (Homo sapiens, UniProt P19419 1-428); details: protein: recombinant; tags: N-terminal GST; dsDNA, one strand shown
# T2 sequence: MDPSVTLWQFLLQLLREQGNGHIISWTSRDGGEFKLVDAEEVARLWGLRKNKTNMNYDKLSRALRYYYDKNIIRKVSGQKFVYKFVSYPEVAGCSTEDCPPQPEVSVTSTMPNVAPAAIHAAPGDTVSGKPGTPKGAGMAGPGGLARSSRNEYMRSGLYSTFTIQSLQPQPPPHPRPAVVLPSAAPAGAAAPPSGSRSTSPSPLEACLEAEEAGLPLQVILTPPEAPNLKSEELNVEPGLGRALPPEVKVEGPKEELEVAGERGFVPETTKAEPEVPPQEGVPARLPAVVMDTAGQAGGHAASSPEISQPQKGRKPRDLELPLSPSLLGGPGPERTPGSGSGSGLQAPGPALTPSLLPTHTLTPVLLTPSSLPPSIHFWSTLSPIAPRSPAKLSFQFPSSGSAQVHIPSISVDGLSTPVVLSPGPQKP
# Method in brief: as §1
# [3] = biological target: T3, GABPA (Homo sapiens, UniProt Q06546 1-454); details: protein: recombinant; tags: N-terminal GST; dsDNA, one strand shown
# T3 sequence: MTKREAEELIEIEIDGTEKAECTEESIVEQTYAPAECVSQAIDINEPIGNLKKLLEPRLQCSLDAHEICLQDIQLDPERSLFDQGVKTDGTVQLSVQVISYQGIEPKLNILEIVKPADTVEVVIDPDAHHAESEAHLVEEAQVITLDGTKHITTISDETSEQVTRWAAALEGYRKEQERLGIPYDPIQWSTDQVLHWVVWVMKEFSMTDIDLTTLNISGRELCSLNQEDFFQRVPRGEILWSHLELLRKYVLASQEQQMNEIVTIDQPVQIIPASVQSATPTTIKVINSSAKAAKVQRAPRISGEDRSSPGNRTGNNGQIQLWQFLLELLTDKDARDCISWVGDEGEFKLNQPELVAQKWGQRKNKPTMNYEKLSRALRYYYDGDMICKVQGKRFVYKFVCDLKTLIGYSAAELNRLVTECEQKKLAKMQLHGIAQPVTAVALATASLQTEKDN
# Method in brief: as §1
# [4] = biological target: T4, ERG (Homo sapiens, UniProt P11308 1-479); details: protein: recombinant; tags: N-terminal GST; dsDNA, one strand shown
# T4 sequence: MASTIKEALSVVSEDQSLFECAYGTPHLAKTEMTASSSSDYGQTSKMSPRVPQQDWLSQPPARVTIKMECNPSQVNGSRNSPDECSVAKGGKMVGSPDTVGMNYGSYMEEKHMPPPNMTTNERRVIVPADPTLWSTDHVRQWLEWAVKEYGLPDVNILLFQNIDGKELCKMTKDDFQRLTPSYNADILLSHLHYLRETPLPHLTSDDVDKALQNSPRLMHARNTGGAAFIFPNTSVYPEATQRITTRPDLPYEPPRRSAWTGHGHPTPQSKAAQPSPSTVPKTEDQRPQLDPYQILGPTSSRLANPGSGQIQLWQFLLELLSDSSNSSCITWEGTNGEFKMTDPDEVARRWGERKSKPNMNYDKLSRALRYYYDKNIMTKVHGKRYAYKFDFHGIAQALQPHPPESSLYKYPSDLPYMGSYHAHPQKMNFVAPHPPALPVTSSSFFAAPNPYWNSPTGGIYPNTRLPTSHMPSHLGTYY
# Method in brief: as §1
# [5] = biological target: ELF1 (Homo sapiens, UniProt P32519 1-619); details: protein: recombinant; tags: N-terminal GST; dsDNA, one strand shown
# Method in brief: as §1
# [6] = biological target: T5, EHF (Homo sapiens, UniProt Q9NZC4 1-300); details: protein: recombinant; tags: N-terminal GST; dsDNA, one strand shown
# T5 sequence: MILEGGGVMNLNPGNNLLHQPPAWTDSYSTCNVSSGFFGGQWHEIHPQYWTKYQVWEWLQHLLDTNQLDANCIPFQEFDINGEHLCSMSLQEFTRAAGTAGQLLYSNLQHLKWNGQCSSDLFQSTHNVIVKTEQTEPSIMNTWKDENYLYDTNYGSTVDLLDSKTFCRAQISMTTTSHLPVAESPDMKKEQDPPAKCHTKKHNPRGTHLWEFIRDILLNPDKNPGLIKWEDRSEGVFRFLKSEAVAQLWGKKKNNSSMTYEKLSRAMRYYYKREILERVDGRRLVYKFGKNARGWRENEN
# Method in brief: as §1
# [7] = biological target: SPI1 (Homo sapiens, UniProt P17947 1-270); details: protein: recombinant; tags: N-terminal GST; dsDNA, one strand shown
# Method in brief: as §1
# [8] = biological target: SPIB (Homo sapiens, UniProt Q01892 1-262); details: protein: recombinant; tags: N-terminal GST; dsDNA, one strand shown
# Method in brief: as §1
# [9] = biological target: T6, ELK3 (Homo sapiens, UniProt P41970 1-407); details: protein: recombinant; tags: N-terminal GST; dsDNA, one strand shown
# T6 sequence: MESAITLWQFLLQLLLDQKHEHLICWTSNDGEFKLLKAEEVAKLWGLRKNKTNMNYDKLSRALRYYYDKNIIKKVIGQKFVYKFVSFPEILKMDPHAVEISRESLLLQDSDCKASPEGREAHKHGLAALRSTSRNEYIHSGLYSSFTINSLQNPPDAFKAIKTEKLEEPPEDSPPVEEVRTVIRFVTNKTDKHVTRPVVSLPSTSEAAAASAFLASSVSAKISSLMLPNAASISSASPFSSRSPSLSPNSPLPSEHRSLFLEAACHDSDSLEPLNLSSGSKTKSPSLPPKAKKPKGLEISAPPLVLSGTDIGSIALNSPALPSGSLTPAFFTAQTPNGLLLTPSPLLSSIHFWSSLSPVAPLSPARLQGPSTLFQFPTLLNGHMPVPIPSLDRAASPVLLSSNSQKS
# Method in brief: as §1
# [10] = biological target: T7, FEV (Homo sapiens, UniProt Q99581 1-238); details: protein: recombinant; tags: N-terminal GST; dsDNA, one strand shown
# T7 sequence: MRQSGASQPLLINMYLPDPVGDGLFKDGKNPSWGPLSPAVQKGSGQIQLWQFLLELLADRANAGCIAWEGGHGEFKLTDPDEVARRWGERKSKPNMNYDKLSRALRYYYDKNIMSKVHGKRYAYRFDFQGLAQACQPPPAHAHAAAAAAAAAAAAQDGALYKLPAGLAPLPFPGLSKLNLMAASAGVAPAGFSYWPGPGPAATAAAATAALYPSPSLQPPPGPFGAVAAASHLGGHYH
# Method in brief: as §1
# [11] = biological target: ETV5 (Homo sapiens, UniProt P41161 1-510); details: protein: recombinant; tags: N-terminal GST; dsDNA, one strand shown
# Method in brief: as §1
# [12] = biological target: HSF1 (Homo sapiens, UniProt Q00613 1-529); details: protein: recombinant; tags: N-terminal GST; chain copies: 3; dsDNA, one strand shown
# Method in brief: as §1
# [13] = biological target: T8, SPIC (Homo sapiens, UniProt Q8N5J4 1-248); details: protein: recombinant; tags: N-terminal GST; dsDNA, one strand shown
# T8 sequence: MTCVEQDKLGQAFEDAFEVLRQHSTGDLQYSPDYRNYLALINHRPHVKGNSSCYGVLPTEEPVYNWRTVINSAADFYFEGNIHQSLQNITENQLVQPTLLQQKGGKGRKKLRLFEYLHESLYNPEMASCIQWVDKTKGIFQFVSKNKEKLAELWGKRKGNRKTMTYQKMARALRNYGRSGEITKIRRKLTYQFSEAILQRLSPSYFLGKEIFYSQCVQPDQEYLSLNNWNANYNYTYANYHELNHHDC
# Method in brief: as §1
# [14] = biological target: ELF4 (Homo sapiens, UniProt Q99607 1-663); details: protein: recombinant; tags: N-terminal GST; dsDNA, one strand shown
# Method in brief: as §1
# [15] = biological target: T9, ELK4 (Homo sapiens, UniProt P28324-2 1-405); details: protein: recombinant; tags: N-terminal GST; dsDNA, one strand shown
# T9 sequence: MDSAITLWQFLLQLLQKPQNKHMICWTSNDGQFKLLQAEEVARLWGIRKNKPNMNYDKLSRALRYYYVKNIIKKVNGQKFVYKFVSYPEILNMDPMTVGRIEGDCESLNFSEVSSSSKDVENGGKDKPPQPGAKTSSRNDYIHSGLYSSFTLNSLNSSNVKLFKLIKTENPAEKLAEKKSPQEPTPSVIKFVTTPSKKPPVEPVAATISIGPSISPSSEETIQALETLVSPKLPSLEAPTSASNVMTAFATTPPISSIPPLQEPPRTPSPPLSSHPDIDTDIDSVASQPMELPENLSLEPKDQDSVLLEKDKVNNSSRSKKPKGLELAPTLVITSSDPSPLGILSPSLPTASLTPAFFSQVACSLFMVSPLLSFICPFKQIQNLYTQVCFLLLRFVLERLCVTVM
# Method in brief: as §1
# [16] = biological target: T10, ETV2 (Homo sapiens, UniProt O00321 1-342); details: protein: recombinant; tags: N-terminal GST; dsDNA, one strand shown
# T10 sequence: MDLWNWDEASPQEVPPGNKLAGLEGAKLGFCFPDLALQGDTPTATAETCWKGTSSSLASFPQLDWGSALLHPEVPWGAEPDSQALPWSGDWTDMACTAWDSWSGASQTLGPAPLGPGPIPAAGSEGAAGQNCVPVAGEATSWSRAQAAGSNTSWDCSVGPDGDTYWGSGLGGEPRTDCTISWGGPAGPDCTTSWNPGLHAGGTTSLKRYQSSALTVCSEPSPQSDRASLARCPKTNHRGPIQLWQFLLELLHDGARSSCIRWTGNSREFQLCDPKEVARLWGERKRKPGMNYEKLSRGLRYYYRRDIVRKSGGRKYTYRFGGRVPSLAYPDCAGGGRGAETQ
# Method in brief: as §1
# [17] = biological target: T11, ELF3 (Homo sapiens, UniProt P78545 1-371); details: protein: recombinant; tags: N-terminal GST; dsDNA, one strand shown
# T11 sequence: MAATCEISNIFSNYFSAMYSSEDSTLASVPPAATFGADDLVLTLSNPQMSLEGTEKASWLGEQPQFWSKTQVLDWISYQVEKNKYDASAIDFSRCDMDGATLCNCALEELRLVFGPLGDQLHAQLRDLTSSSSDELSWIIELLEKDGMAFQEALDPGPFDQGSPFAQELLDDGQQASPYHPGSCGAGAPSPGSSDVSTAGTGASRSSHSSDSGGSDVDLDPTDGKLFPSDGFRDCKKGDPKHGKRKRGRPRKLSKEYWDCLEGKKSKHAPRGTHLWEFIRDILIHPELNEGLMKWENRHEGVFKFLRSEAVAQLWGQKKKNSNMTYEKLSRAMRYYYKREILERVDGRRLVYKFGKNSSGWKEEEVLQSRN
# Method in brief: as §1
# [18] = biological target: CRX (Homo sapiens, UniProt O43186 1-299); details: protein: recombinant; tags: N-terminal GST; dsDNA, one strand shown
# Method in brief: as §1
# [19] = biological target: ETV1 (Homo sapiens, UniProt P50549 1-477); details: protein: recombinant; tags: N-terminal GST; dsDNA, one strand shown
# Method in brief: as §1
# Sequence of ELF4 (Q99607 whole entry): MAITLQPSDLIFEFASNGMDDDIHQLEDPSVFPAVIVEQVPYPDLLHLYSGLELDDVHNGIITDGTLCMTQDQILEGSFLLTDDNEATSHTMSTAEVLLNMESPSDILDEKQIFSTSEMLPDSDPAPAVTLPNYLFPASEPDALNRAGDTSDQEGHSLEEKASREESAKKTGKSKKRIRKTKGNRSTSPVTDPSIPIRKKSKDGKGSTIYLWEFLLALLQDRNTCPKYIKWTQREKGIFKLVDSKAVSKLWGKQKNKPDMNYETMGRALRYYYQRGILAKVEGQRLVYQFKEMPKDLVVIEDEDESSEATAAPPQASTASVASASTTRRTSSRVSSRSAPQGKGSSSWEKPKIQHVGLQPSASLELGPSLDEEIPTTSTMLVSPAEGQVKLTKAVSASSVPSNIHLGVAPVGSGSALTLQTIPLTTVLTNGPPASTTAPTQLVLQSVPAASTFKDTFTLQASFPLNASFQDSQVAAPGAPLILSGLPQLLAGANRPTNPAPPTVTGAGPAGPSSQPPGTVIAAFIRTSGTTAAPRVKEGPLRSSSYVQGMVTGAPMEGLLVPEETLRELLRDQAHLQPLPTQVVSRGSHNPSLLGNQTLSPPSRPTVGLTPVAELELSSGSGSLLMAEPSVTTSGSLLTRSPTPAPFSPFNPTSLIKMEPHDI
# Sequence of CRX (O43186 whole entry): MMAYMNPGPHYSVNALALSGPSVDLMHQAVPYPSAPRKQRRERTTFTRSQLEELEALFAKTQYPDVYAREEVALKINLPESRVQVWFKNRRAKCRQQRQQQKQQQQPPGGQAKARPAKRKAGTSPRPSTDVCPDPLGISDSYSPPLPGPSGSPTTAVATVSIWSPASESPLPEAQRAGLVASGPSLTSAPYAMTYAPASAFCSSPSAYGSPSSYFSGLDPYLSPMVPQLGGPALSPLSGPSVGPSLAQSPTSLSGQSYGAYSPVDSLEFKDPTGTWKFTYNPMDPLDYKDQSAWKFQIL
# Sequence of ELF1 (P32519 whole entry): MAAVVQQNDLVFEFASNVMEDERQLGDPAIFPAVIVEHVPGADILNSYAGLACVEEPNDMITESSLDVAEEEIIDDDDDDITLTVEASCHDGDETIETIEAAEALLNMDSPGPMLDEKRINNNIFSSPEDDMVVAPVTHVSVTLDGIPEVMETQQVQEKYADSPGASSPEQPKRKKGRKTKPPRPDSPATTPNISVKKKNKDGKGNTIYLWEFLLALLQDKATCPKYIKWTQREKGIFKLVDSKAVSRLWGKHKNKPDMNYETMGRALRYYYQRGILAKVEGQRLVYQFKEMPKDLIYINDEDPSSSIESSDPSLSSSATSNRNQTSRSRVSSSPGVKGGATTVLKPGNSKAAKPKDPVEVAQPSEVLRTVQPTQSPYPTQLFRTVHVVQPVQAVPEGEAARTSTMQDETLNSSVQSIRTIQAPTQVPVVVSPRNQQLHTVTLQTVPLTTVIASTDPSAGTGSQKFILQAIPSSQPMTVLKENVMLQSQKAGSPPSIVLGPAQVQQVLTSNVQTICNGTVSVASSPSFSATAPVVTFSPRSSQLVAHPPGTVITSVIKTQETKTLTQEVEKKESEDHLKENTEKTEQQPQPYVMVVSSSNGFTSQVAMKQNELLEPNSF
# Sequence of ETV5 (P41161 whole entry): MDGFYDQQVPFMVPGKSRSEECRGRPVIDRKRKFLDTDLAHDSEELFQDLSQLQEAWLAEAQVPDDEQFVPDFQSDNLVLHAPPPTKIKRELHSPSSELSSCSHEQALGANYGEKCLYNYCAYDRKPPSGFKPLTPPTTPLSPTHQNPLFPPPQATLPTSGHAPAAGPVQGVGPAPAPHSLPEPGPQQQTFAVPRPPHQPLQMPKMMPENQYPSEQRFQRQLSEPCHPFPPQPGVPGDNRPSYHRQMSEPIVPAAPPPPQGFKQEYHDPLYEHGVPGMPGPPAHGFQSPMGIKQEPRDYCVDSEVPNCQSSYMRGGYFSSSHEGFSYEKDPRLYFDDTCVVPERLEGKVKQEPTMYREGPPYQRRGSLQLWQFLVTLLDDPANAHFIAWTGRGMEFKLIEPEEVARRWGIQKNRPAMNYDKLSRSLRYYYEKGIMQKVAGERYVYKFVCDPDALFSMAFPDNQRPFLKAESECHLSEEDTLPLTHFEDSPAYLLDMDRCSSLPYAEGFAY
# Sequence of HSF1 (Q00613 whole entry): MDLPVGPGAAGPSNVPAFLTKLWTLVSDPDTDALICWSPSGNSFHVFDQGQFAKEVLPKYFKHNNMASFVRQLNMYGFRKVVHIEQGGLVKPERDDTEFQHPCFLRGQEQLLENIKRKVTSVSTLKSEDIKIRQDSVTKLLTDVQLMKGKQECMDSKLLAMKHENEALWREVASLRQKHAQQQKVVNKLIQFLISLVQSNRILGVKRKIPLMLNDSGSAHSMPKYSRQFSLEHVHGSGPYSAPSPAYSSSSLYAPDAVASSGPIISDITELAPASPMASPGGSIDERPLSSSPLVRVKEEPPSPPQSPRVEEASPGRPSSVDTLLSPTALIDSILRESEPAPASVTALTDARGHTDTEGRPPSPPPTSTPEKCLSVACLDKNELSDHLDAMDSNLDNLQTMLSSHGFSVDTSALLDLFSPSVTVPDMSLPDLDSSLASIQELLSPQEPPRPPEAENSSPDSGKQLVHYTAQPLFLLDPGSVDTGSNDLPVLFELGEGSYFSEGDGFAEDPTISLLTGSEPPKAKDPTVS
# Sequence of ETV1 (P50549 whole entry): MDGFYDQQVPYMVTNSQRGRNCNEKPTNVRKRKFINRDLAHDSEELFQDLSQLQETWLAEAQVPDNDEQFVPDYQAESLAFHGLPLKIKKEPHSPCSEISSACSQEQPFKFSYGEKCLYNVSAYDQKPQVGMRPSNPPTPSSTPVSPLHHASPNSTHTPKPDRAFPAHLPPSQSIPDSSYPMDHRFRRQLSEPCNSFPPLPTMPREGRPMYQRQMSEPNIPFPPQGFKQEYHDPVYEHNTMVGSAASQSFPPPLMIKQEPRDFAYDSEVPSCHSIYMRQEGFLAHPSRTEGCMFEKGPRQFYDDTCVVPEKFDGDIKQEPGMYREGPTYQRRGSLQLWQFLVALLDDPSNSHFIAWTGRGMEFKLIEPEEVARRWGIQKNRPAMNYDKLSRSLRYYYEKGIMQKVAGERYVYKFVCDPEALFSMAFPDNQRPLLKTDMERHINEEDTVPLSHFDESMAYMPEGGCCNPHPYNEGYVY
# Sequence of SPIB (Q01892 whole entry): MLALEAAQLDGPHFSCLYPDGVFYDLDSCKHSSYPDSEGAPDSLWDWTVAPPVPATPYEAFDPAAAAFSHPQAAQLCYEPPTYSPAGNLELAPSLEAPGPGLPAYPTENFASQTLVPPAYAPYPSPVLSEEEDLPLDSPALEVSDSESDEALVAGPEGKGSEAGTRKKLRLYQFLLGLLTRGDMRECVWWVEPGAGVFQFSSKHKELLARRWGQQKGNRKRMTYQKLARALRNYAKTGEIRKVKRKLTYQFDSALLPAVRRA
sequence,measurement,setting,value
ATGAGC,binding signal,[1],"1.11 fold enrichment (6-mer frequency, TF over GST control)"
same,binding signal,[2],"1.27 fold enrichment (6-mer frequency, TF over GST control)"
same,binding signal,[3],"1.33 fold enrichment (6-mer frequency, TF over GST control)"
same,binding signal,[4],"1.2 fold enrichment (6-mer frequency, TF over GST control)"
same,binding signal,[5],"1.24 fold enrichment (6-mer frequency, TF over GST control)"
same,binding signal,[6],"1.18 fold enrichment (6-mer frequency, TF over GST control)"
same,binding signal,[7],"1.13 fold enrichment (6-mer frequency, TF over GST control)"
same,binding signal,[8],"1.24 fold enrichment (6-mer frequency, TF over GST control)"
same,binding signal,[9],"1.19 fold enrichment (6-mer frequency, TF over GST control)"
same,binding signal,[10],"1.24 fold enrichment (6-mer frequency, TF over GST control)"
same,binding signal,[11],"1.23 fold enrichment (6-mer frequency, TF over GST control)"
same,binding signal,[12],"1.13 fold enrichment (6-mer frequency, TF over GST control)"
same,binding signal,[13],"1.29 fold enrichment (6-mer frequency, TF over GST control)"
same,binding signal,[14],"1.29 fold enrichment (6-mer frequency, TF over GST control)"
same,binding signal,[15],"1.26 fold enrichment (6-mer frequency, TF over GST control)"
same,binding signal,[16],"1.3 fold enrichment (6-mer frequency, TF over GST control)"
same,binding signal,[17],"1.35 fold enrichment (6-mer frequency, TF over GST control)"
same,binding signal,[18],"1.31 fold enrichment (6-mer frequency, TF over GST control)"
same,binding signal,[19],"1.14 fold enrichment (6-mer frequency, TF over GST control)"

# From PMC7862700, “An all-to-all approach to the identification of sequence-specific readers for epigenetic DNA modifications on cytosine”
